Data from PubChem BioAssay AID2235 (The Scripps Research Institute Molecular Screening Center, 2010).
In all, about 320,000 compounds went through this assay and about 2,800 (0.88%) were called active. The sample holds actives, similar compounds and a random draw of the others, so the mix is not that of the screen.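 How the source made its calls: active means inhibition above the mean inhibition of all tested compounds plus 3 SD, computed separately for each screening campaign (cut at about 15% in these data); inactive means the rest.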

These molecules were tested against Serine/threonine-protein phosphatase PP1-alpha catalytic subunit (Homo sapiens) (UniProt P62136) (assay: inhibition of human PP1 catalytic subunit – biochemical, fluorescence, OMFP substrate, single point, counter-screen for PP5 inhibitor project, primary screen (AID 2235)). Conditions: purified PP1alpha, at 6.7 µM, active compounds read high.
Serine/threonine-protein phosphatase PP1-alpha catalytic subunit (Homo sapiens), sequence (P62136 whole entry, looked up): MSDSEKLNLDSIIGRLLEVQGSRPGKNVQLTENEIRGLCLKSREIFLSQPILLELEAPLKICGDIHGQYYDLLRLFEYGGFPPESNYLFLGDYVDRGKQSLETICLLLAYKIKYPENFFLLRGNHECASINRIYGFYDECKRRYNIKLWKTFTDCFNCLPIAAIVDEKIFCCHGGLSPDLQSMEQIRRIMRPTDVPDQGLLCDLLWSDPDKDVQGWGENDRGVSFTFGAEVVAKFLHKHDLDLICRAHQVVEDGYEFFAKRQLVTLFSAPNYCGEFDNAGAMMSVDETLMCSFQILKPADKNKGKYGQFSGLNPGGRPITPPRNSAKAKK

SMILES | inhibition
CC(c1nnc(SCC(=O)Nc2sccc2C#N)n1-c1ccc(Cl)cc1)N(C)C (stereo unspecified) | -0.51% (inactive)
O=C(CSc1ccccc1F)NC1CCS(=O)(=O)C1 (stereo unspecified) | -3.59% (inactive)
COc1ccc(C2C(C(C)=O)=C(O)C(=O)N2Cc2cccnc2)cc1 (stereo unspecified) | -4.55% (inactive)
CC(C)(C)Nc1nc(-c2ccccn2)nc2ccccc12 | 18.4% (active)
O=C(NNC(=O)c1cc2c(s1)CCCC2)c1ccccc1 | -3.37% (inactive)
Cc1ccc(-c2nc3ccccc3[nH]2)cc1N | -2.81% (inactive)
Cc1cccc(Nc2nnc(SCC(=O)c3c(N)n(C4CC4)c(=O)[nH]c3=O)s2)c1C | -0.71% (inactive)
CC(C)Oc1ccc(CC(=O)NNC(=S)Nc2ccc(Br)cc2)cc1 | 6.13% (inactive)
Cc1nc2cccnc2nc1C | 2.22% (inactive)
O=C(Nc1nnc(-c2ccccc2)o1)c1cc(-c2cccs2)nc2ccccc12 | 34.7% (active)
O=C1c2cccc(OCC(=O)N3N=C(c4cccs4)CC3c3ccc(F)cc3)c2CCN1Cc1ccccc1 (stereo unspecified) | 21% (active)
CCN(CC)CCNC(=O)c1ccc(NC(=O)c2cc(-c3ccncc3)nc3ccccc23)cc1 | -7.72% (inactive)
CC(C)c1ccc(/C=C/C(=O)NNC(=O)c2cccnc2)cc1 | -4.56% (inactive)
CC(C)n1ncc2c(C(=O)NCc3ccccc3CN(C)C)cc(C3CC3)nc21 | 3.23% (inactive)
COc1ccccc1C(=O)NC(=O)COC(=O)C1CC1 | -1.39% (inactive)
O=C(OCC1OC(Oc2ccc(O)cc2)C(O)C(O)C1O)c1ccccc1 (stereo unspecified) | -5.64% (inactive)
CC1(C)CC(=O)C(N=Nc2ccc(S(=O)(=O)N3CCCCCC3)cc2)=C(O)C1 | -0.81% (inactive)
CC1CCCCN1S(=O)(=O)c1ccc(C(=O)Nc2nnc(-c3cccs3)o2)cc1 (stereo unspecified) | 25.9% (active)
COc1ccc(-c2nn(-c3ccccc3)cc2/C=C\C(=O)Nc2ccc(C(=O)O)cc2)cc1 | 23.8% (active)
Cc1nnc(NC(=O)CCC(=O)N2CCC(C)CC2)s1 | -0.54% (inactive)
CCc1sc(C(=O)N2CCN(CC(=O)Nc3cccc(F)c3)CC2)cc1C | -1.08% (inactive)
Cc1cc(C)c(-c2csc(NC(=O)CCCc3nc4ccccc4c(=O)[nH]3)n2)c(C)c1 | 1.77% (inactive)
COc1ccc(-c2ocnc2C(=O)Nc2ccc3c(c2)CCC3)cc1 | -2.76% (inactive)

SMILES | inhibition
COc1ccc(NC(=O)c2cc(-c3ccc(C)o3)nc3ccccc23)cc1 | -1.75% (inactive)
Cc1ccc(OCC(=O)Nc2ccc(-c3nc4ncccc4o3)cc2)cc1 | 0.81% (inactive)
COc1cc(N2C(=O)CSC2=S)cc(OC)c1OC | -0.27% (inactive)
COc1cccc(NC(=O)C(Sc2nnnn2C)c2ccccc2)c1 (stereo unspecified) | -7.84% (inactive)
CC(=O)N1CCCc2cc(S(=O)(=O)N3CCCC(C(=O)N4CCN(c5cccc(Cl)c5)CC4)C3)ccc21 (stereo unspecified) | -0.49% (inactive)
CCn1cc(CN2CCCC(CNS(=O)(=O)Cc3ccccc3)C2)cn1 (stereo unspecified) | 0.72% (inactive)
O=C(Nc1cccc(-c2nc3ccccc3[nH]2)c1)c1ccc(C(=O)Nc2cccc(-c3nc4ccccc4[nH]3)c2)cc1 | 18.9% (active)
Cc1ccc(NC(=O)CN(C)C(=O)COC(=O)c2nccnc2N)cc1 | 6.11% (inactive)
O=C1Nc2cc(C(=O)N3CCN(c4ccc(F)cc4)CC3)ccc2NC1CSCc1cccc(F)c1 (stereo unspecified) | 14.3% (inactive)
CC(=O)NCc1ccc(-c2csc(NC(=O)CCCc3nc4ccccc4c(=O)[nH]3)n2)cc1 | -1.25% (inactive)
CC(C)c1ccc(N(C(=O)c2ccco2)C(C(=O)NC2CCCC2)c2cccnc2)cc1 (stereo unspecified) | 4.81% (inactive)
CCCCNCc1ccc(SC)cc1 | -2.43% (inactive)
Cc1nc(/N=C(\N)NC(=O)NC2CCCCC2)nc2ccccc12 | 18.6% (active)
CCN(CC)CCC(c1ccc2c(c1)OCO2)c1c(OC)cc(OC)c2c(-c3ccccc3)cc(=O)oc12 (stereo unspecified) | 1.96% (inactive)
O=C(Cn1cc(-c2nnnn2-c2ccc(Cl)cc2)c(=O)c2ccccc21)c1ccccc1 | 1.68% (inactive)
O=C1CC(c2c(F)cccc2Cl)C(n2cncn2)C(O)=C1C1NCCc2ccccc21 (stereo unspecified) | 3.05% (inactive)
COc1ccc(NC(=S)SC)cc1OC | -7.31% (inactive)
Cc1ccc2cc(CCNC(=O)c3c(-c4ccccc4Cl)noc3C)c(=O)[nH]c2c1 | 57.5% (active)
NC(N)=N/N=C/c1ccc(OCc2ccc(Cl)cc2Cl)cc1 | 37.2% (active)
CN1OC(COC(=O)c2ccc(Cl)cc2)CC1c1ccccc1 (stereo unspecified) | 1.23% (inactive)
C#CCOCCOCCOCCNc1nc(N2CCN(C(=O)CCCCCCCCCCNC(=O)Cn3cc(CCCCCN)nn3)CC2)nc(N2CCN(C(=O)CCCCCCCCCCNC(=O)[C@H](CO)n3cc(CCCSC)nn3)CC2)n1 | 64.7% (active)
Cc1cc(-c2csc(N)n2)c(C)n1Cc1ccccc1 | 14.8% (inactive)
COc1ccccc1N1CCN(S(=O)(=O)c2ccc3c(c2)NC(=O)CS3)CC1 | 5.88% (inactive)

SMILES | inhibition
CCOc1ccc(C)cc1S(=O)(=O)NC1CCCCCC1 | 0.47% (inactive)
COc1ccc2nc(NC(=O)NC3CCCCC3)sc2c1 | 0.1% (inactive)
CC(C)NC(=O)NC(=O)COC(=O)c1ccc(NC(=O)CC#N)cc1 | -2.32% (inactive)
N=c1c2c3c(sc2nc2n1CCCCC2)CCCC3 | -1.9% (inactive)
O=[N+]([O-])/C=C/c1ccc2c(ccn2Cc2ccccc2)c1 | 18.3% (active)
O=S(=O)(c1ccc(F)cc1)N1CCN(C(=S)NCc2ccco2)CC1 | -1.26% (inactive)
O=C(Nc1nnc(CCOCCOCCc2nnc(NC(=O)c3ccco3)s2)s1)c1ccco1 | -2.12% (inactive)
COc1ccc(N2CCN(S(=O)(=O)c3ccc4c(c3)NC(=O)C(C)C(=O)N4)CC2)cc1 (stereo unspecified) | -1.74% (inactive)
O=C1C2N=NN(CC(=O)N3N=C(c4cccc5ccccc45)CC3c3ccccc3)C2C(=O)N1c1ccccc1 (stereo unspecified) | 30.5% (active)
Cn1c(Nc2cccc(Cl)c2)nc2ccccc21 | -3.75% (inactive)
CCCn1c(C)cc(-c2csc(NC(=O)CCc3nc4ccccc4c(=O)[nH]3)n2)c1C | 15.3% (active)
N#CC1=C(N)Oc2c(ccc3cccnc23)C1c1ccncc1 (stereo unspecified) | -1.75% (inactive)
O=C(COC(=O)c1ccccc1SCC(=O)N1CCCC1)Nc1ccccc1OC(F)F | -0.81% (inactive)
CCOc1ccc(NC(=O)CN(C)CC(=O)NC(C)c2ccccc2)cc1OCC (stereo unspecified) | -1.29% (inactive)
COC(=O)Cc1cc(=O)n(-c2nc3ccccc3s2)[nH]1 | 19.6% (active)
CC(=O)c1ccc(N2CCN(S(=O)(=O)c3ccc4c(c3)CC(=O)N4C)CC2)cc1 | 20.6% (active)
CCCOc1ccc(C2C(C(=O)c3ccc(C)o3)=C(O)C(=O)N2CCCn2ccnc2)cc1 (stereo unspecified) | 33.5% (active)
CCC(=O)N1CCN=C1SCc1ccc(F)cc1 | -1.6% (inactive)
O=C(COc1ccc(S(=O)(=O)NCc2ccccc2)cc1)N1CCOCC1 | 0.87% (inactive)
CCOc1cc(-c2nc3cc(C)ccn3c2NCC2CCCO2)ccc1O (stereo unspecified) | -2.03% (inactive)
CCOc1cc(C2C(C(=O)c3ccco3)=C(O)C(=O)N2Cc2ccccc2)ccc1O (stereo unspecified) | 4.74% (inactive)
N#Cc1c(-c2ccccc2)nc(SCc2ccc([N+](=O)[O-])cc2)[nH]c1=O | 9.45% (inactive)
C=CCn1c(N)cc(=O)nc1SCC(=O)Nc1cccc2ccccc12 | 2.61% (inactive)

SMILES | inhibition
Cc1ccc(CSCC2Nc3ccc(C(=O)N4CCN(c5ccc(F)cc5)CC4)cc3NC2=O)cc1 (stereo unspecified) | 17.7% (active)
O=C(O)c1ccccc1C(=O)NC1=NN(c2ccccc2)CC1 | 2.04% (inactive)
c1ccc(C2CNCc3c2ccc2ccccc32)cc1 (stereo unspecified) | 3.78% (inactive)
COc1ccc2c(CN3CCN(S(=O)(=O)c4cccs4)CC3)cc(=O)oc2c1 | 4.63% (inactive)
Cc1ccc(NC(=O)NC(=O)N(C2CCCCC2)S(=O)(=O)c2ccccc2)cc1 | 0.85% (inactive)
COC(=O)/C(C#N)=C/c1occc1C | -1.37% (inactive)
CCN(CCNC(=O)C1=C(C)C(=O)OC12CCC(C)CC2)c1ccccc1 (stereo unspecified) | -1.92% (inactive)
CC(=O)Oc1cc2c(C(=O)NCCN3CCOCC3)c(C)oc2c2ccccc12 | -0.6% (inactive)
Cc1cc(C(=O)OCC(=O)NCc2ccco2)c(C)n1-c1ccccc1 | -0.54% (inactive)
Cc1cc(NC(=O)OC(C)C)ccc1-c1ccc(NC(=O)OC(C)C)cc1C | -5.37% (inactive)
COc1ccc(CN2CCN(Cc3ccc(OC)c(OC)c3OC)CC2)cc1 | -0.69% (inactive)
C=CCn1c(=S)[nH]c2scc(-c3ccco3)c2c1=O | 18.8% (active)
O=C(CC1N=C2c3ccccc3N=C(SCc3ccccc3Cl)N2C1=O)NCc1ccco1 (stereo unspecified) | 1.15% (inactive)
C=CCN(CC=C)S(=O)(=O)c1ccc(C(=O)Nc2sc3c(c2C(N)=O)CCCCC3)cc1 | -0.71% (inactive)
O=S(=O)(c1cccc(-c2cn3ccccc3n2)c1)N1CCCC1 | -0.43% (inactive)
Cc1c(CC(=O)N2CCN(C(=O)C3COc4ccccc4O3)CC2)c(=O)oc2c(O)c(O)ccc12 (stereo unspecified) | 3.96% (inactive)
CCCCN(CC)C(=O)c1ccccc1Oc1ccccc1 | -1.38% (inactive)
O=C(NC(Cc1c[nH]c2ccccc12)C(=O)O)/C(=C/c1ccco1)NC(=O)c1ccccc1 (stereo unspecified) | -3.53% (inactive)
Cc1ccc(NC(=O)CSc2nnc(-c3cnccn3)n2Cc2ccco2)cc1C | 1.95% (inactive)
CC(C)CCSc1ncnc2c1oc1nc3c(cc12)COC(C)(C)C3 | -3.04% (inactive)
C#CCOCCOCCOCCNc1nc(N2CCN(C(=O)[C@H](CCCCN)n3cc([C@@H](N)C(C)CC)nn3)CC2)nc(N2CCN(C(=O)[C@H](Cc3ccc(O)cc3)n3cc([C@@H](N)C(C)CC)nn3)CC2)n1 (stereo partly specified) | 5.1% (inactive)
COc1cc(S(=O)(=O)N2CCOCC2)ccc1NC(=O)COc1ccc(N(C)S(=O)(=O)c2ccc(C)cc2)cc1 | 5.5% (inactive)
